From PubChem BioAssay AID686979 (National Center for Advancing Translational Sciences (NCATS), 2013)
In all, about 420,000 compounds went through this assay and about 50,000 (12%) were called active. Another 26% or so got no clear call; they are omitted. The list comes from a sample in which actives are over-represented; it also holds similar structures and randomly drawn compounds. Values without a mark were called inactive. Calls come from the whole dose curve; as a rule, active = well fitted inhibition curve with a large enough effect; inconclusive = small, poorly fitted or top-dose-only effect; inactive = flat fitted curve, though single readings scatter.

assay: qHTS for Inhibitors of human tyrosyl-DNA phosphodiesterase 1 (TDP1): qHTS in cells in presence of CPT; details: chicken DT40 Tdp1-/-;hTDP1 cells + 20 nM CPT, ATP luminescence, 48 h; series mostly up to 46.2 µM; activity change, negative = growth inhibition: at the top concentration; note: nearly all actives have a fitted effect of over 55% in size
Outline: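 Chicken DT40 Tdp1-/- cells complemented with human TDP1, 400 cells/well, exposed to compounds plus 20 nM camptothecin for at least 48 h at 37 C; viability read as ATP content by CellTiter-Glo luminescence.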
% is set by controls: 0 for no effect and ±100 for the full control effect; potency is the fitted concentration of half-maximal effect.

| Structure (SMILES) | activity change, negative = growth inhibition | Potency |
| --- | --- | --- |
| Cc1ccc(C)c(S(=O)(=O)Nc2cc(C)on2)c1 | -2.88% | – |
| COc1ccc(OC)c(-n2c(=S)[nH]c3cc(C(=O)N4CCCCC4)ccc3c2=O)c1 | -5.5% | – |
| COc1ccc(CN2CN(C3CCCC3)CSC2=S)cc1 | – | 5.17 µM (active) |
| O=C(CCN1C(=O)[C@H]2CC=CC[C@H]2C1=O)NCc1nc(-c2ccccc2)no1 | -5.36% | – |
| O=C(CSc1nnc(-c2ccccn2)n1-c1ccccc1)Nc1ccc2c(c1)OCO2 | 1.97% | – |
| O=C1N(Cc2ccccc2)c2ccc(Cl)cc2C1(O)c1c[nH]c2ccccc12 (stereo not drawn) | – | 23.1 µM (active) |
| COc1ccccc1NC(=O)C1=C(C)Nc2ncnn2C1c1sccc1C (stereo not drawn) | -19.7% | – |
| CN1CCN(CCC(=O)N/N=C/C=C2\N(C)c3ccccc3C2(C)C)CC1 | -20.6% | – |
| CNC(=O)COc1ccc(S(=O)(=O)Nc2ccccc2)cc1 | 3.15% | – |
| Cn1cc(/C=C/C(=O)N2CCCC(C(=O)c3ccc(C(F)(F)F)cc3)C2)cn1 (stereo not drawn) | 8.27% | – |
| CCCCOc1ccc(CSC(=N)N)cc1[N+](=O)[O-] | – | 13 µM (active) |
| CCCNC(=O)C1(C)CCN1C(=O)C1(c2ccccc2)CC1 (stereo not drawn) | 0.157% | – |
| COc1ccc(OC)c(C(c2nnnn2C(C)(C)C)N2CCc3ccccc3C2)c1 (stereo not drawn) | – | 20.6 µM (active) |
| COc1ccccc1CN1CCCC(N2CCN(c3ccc(F)cc3)CC2)C1 (stereo not drawn) | -27.6% | – |
| CC(=O)c1ccc(S(=O)(=O)N(C)CCCC(=O)N(C)Cc2ccccc2F)cc1 | -5.41% | – |
| Cn1c2ccccc2n2c(=O)c(=O)n(CC(=O)c3ccc(F)cc3)nc12 | -14.7% | – |
| O=C(NCCOc1ccccc1)c1ccccc1 | 1.35% | – |
| O=C(Nn1cnnc1)c1cc(Cl)ccc1Cl | -9.38% | – |
| CCCCOC(=O)CNc1nnc(SCC(=O)OCC)[nH]c1=O | – | 10.3 µM (active) |
| Cc1cccc(-n2ncc(C(=O)N3CCC(C)CC3)c2C2CCN(C(=O)OC(C)(C)C)CC2)c1 | -7.73% | – |
| CC1CN(C(=O)c2cc(COc3c(F)cccc3F)on2)CCN1C (stereo not drawn) | -11.5% | – |
| COc1cccc(OCCn2c(-c3ccc(Br)cc3)nc3ccccc3c2=O)c1 | -9.2% | – |
| O=S(=O)(c1ccc(Br)cc1)c1nc(-c2ccccc2)oc1N1CCOCC1 | -29.8% | – |
| O=C(N[C@@H](Cc1c[nH]c2ccccc12)C(=O)O)OCC1c2ccccc2-c2ccccc21 | 6.57% | – |

| Structure (SMILES) | activity change, negative = growth inhibition | Potency |
| --- | --- | --- |
| Cc1ccccc1NC(=O)Cc1nnc(SCC(=O)N2CCN(c3ccccc3)CC2)n1C | -12.8% | – |
| CCOC(=O)NC(=O)C(=CNc1cccc(OC)c1)C(=O)NC(=O)OCC | 1.35% | – |
| O=C(OCc1cn(-c2ccc(Cl)c(Cl)c2)nn1)c1ccccc1Cl | -12.9% | – |
| CCc1ccccc1NS(=O)(=O)c1ccc2nc(-c3ccccc3)[nH]c2c1 | – | 20.6 µM (active) |
| COc1cc(C(=O)OCC(=O)NC23CC4CC(CC(C4)C2)C3)cc(OC)c1OC | – | 29.1 µM (active) |
| NS(=O)(=O)c1ccc(NC2=CC(c3ccc(F)cc3)N(c3ccc(S(N)(=O)=O)cc3)C2=O)cc1 (stereo not drawn) | -11.3% | – |
| CCOc1ccc(C(=O)N2CCN(CCc3ccccn3)CC2)cc1 | -1.49% | – |
| CC(CCN1CCN=C1N(C)C)c1ccccc1 (stereo not drawn) | -1.58% | – |
| Cc1ccc(CNC(=O)COC(=O)C2CCC2)cc1 | -1.47% | – |
| COC(=O)c1cc(NC(=O)CCc2c(C)nc3c4c(C)cc(C)nc4nn3c2C)cc(C(=O)OC)c1 | -8.98% | – |
| Cc1cc(C)cc(NS(=O)(=O)c2ccc(Oc3ncc(C(F)(F)F)cc3Cl)cc2)c1 | – | 23.1 µM (active) |
| Cn1c(CNC(=O)c2ccccc2F)nnc1SCc1ccc(F)cc1 | -7.86% | – |
| O=C(NCCS(=O)(=O)N1CCN(c2ccccc2)CC1)c1ccco1 | 0.253% | – |
| OCC1CCCN(c2nc3cc4c(cc3cc2CNCc2cccs2)OCO4)C1 (stereo not drawn) | 3.65% [at 9.04 µM] | – |
| COc1ccc(S(=O)(=O)NCC(=O)NC2CC2)cc1OC | 6.46% | – |
| CCOC(=O)c1c(-c2ccccc2)oc2ccc(OCC(=O)NN)cc12 | -3.23% | – |
| COC(=O)c1ccc2nc(-c3ccc(C)cc3)c(Cc3ccc(OC)cc3C)n2c1 | – | 23.1 µM (active) |
| CCC(C)NC(=O)/C=C/c1ccc(S(=O)(=O)NCc2ccco2)cc1 (stereo not drawn) | 0.277% | – |
| COc1ccc(C2c3ccc(O)cc3Oc3ncn(CCCO)c(=N)c32)cc1OC (stereo not drawn) | -0.452% | – |
| Cc1ccc(NS(=O)(=O)c2ccc(C(C)(C)C)cc2)cn1 | -4.37% | – |
| O=C(NCCc1cccc(F)c1)C1CC(O)CN1C(=O)Nc1ccccc1 (stereo not drawn) | -13.5% | – |
| CCNC(=O)C1(C)CCN(C(=O)c2ccccc2)C1 (stereo not drawn) | -20.3% | – |
| O=C(CN(Cc1ccccc1)C(=O)CCC(=O)Nc1ccccn1)NCCc1ccccc1 | -26.5% | – |
| COc1cc(C(=O)N[C@@H](C)C(=O)NCc2ccco2)cc(OC)c1OC | 29.6% | – |
